Data on five compounds can be found in PubChem BioAssay.

Activity calls are given as the source filed them.

Test [1] is described as follows: binders of probe aFSTL3 on microarray, primary screen, stem cell growth factor project, biochemical, small-molecule microarray, fluorescence 635/667 (AID 1064).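 Also: measures binding of the biotinylated anti-FSTL3 antibody to printed compounds.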 The note with it: higher = more signal.
A short description of test [2]: binders from COS7 lysate, DM2A8 probe, primary screen, torsin A project, cell lysate, small-molecule microarray, fluorescence 635/667 (AID 1065). The conditions noted are these: higher = more signal, COS7 lysate expressing mutant human TOR1A.
Test [3] in a line: binders of probe aFGF2 on microarray, primary screen, stem cell growth factor project, biochemical, small-molecule microarray, fluorescence 635/667 (AID 1067).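 Also: measures binding of biotinylated aFGF2 protein to printed compounds on slides; z-score merges feature fluorescence and signal-to-noise across triplicate slides.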 The note with it: higher = more signal.
Test [4] is described as follows: binders of probe aFGF10 on microarray, primary screen, stem cell growth factor project, biochemical, small-molecule microarray, fluorescence 635/667 (AID 1071).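 Also: score merges 667 nm spot intensity and signal to noise from triplicate slides.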 The note with it: higher = more signal.
The target in test [5] is Neurogenic locus notch homolog protein 2 (Homo sapiens) (UniProt Q04721). As to the kind of experiment: Notch2 binders on small-molecule microarrays, primary screen, biochemical, small-molecule microarray, 635 nm fluorescence, stem cell growth factors (AID 1073). The conditions noted are these: Notch2 binding, higher = more signal.
Neurogenic locus notch homolog protein 2 (Homo sapiens), sequence (Q04721 whole entry, looked up, canonical isoform): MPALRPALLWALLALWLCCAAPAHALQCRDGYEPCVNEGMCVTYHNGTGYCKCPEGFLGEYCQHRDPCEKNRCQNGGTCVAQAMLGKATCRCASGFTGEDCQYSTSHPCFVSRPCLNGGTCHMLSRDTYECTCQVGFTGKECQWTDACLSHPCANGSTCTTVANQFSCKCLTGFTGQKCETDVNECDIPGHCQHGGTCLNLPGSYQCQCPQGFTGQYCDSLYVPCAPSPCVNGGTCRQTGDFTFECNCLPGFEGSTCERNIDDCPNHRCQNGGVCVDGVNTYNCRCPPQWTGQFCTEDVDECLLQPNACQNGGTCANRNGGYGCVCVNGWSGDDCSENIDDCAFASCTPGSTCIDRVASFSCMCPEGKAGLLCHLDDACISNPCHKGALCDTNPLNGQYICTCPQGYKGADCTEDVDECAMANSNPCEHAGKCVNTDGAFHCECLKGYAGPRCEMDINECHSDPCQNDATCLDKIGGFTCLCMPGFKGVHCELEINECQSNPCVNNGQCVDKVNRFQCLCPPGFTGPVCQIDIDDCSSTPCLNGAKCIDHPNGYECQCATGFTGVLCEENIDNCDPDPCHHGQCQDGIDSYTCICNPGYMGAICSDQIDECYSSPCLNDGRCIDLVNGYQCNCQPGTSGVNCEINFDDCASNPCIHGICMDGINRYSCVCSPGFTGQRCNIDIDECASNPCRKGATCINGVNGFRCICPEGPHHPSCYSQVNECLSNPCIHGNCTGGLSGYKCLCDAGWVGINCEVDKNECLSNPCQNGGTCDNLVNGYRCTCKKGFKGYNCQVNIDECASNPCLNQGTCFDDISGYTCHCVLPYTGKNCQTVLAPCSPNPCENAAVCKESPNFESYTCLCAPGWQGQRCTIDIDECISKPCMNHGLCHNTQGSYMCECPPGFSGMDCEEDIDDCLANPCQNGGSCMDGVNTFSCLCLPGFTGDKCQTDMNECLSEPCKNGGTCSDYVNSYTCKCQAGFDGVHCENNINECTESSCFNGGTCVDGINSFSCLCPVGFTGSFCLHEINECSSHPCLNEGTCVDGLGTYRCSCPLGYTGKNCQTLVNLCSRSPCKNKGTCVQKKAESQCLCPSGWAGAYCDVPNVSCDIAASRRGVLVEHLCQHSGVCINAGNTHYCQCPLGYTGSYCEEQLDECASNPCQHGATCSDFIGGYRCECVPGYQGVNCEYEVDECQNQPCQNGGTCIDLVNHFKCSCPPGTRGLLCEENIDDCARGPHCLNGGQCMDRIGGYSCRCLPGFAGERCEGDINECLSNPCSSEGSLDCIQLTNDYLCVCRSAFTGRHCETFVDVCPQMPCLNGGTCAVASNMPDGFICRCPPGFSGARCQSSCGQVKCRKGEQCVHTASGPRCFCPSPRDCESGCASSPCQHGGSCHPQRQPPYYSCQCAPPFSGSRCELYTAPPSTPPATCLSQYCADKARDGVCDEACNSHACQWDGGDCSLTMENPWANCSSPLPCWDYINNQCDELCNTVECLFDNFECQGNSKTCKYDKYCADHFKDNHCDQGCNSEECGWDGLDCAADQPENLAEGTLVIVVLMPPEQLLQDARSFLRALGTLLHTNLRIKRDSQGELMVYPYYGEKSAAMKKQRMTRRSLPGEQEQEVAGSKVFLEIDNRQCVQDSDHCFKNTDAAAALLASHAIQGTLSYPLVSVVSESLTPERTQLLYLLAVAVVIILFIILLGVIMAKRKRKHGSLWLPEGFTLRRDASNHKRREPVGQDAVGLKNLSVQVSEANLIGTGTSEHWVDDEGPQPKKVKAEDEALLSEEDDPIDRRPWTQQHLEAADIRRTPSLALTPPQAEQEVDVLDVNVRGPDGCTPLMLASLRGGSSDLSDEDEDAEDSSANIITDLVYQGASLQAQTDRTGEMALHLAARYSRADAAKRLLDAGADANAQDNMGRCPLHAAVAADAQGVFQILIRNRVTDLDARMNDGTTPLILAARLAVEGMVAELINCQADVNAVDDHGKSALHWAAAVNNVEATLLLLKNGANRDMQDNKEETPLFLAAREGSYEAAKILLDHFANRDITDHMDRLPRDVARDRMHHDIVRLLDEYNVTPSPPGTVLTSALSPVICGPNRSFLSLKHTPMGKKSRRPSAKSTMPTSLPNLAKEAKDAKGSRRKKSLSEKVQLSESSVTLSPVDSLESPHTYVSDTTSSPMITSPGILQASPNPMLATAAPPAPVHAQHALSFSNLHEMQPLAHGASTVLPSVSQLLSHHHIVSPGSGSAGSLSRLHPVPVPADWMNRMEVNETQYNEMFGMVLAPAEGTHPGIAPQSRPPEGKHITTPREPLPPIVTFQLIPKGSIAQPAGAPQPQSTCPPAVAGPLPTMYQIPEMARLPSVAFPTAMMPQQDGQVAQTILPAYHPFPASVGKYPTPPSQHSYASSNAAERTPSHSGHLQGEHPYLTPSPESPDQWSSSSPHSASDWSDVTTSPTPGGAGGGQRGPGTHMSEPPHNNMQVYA
Test [6] deals with Pro-neuregulin-1, membrane-bound isoform (Homo sapiens) (UniProt Q02297). Description: NRG1 binders on small-molecule microarrays, primary screen, psychiatric disease protein project, biochemical, small-molecule microarray, fluorescence 635/667 (AID 1075).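 Also: score combines 667 nm spot fluorescence with signal to noise.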 The note with it: NRG1 binding, 635 nm fluorescence, higher = more signal.
Pro-neuregulin-1, membrane-bound isoform (Homo sapiens), sequence (Q02297 whole entry, looked up, the tested form may be a part, canonical isoform): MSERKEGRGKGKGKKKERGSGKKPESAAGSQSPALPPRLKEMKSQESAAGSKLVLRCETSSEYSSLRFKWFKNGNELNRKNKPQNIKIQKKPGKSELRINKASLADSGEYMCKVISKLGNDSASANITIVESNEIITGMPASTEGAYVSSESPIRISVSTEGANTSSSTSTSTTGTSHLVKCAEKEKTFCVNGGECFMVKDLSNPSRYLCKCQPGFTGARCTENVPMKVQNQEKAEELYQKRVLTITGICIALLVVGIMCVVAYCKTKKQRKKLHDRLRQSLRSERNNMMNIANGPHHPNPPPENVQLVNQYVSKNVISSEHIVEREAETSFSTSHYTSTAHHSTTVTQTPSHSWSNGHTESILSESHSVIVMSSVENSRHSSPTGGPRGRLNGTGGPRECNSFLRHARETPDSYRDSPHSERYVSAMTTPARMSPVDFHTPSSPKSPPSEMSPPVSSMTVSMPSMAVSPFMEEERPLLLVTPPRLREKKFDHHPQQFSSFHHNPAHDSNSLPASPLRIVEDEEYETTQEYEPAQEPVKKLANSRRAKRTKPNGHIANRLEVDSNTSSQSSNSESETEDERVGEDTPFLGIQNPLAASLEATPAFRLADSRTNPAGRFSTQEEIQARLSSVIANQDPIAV
The subject of test [7] is Neuregulin-1 EGF-like domain. Description: binders of neuregulin-1 EGF-like domain, primary screen, biochemical, small-molecule microarray, 635 nm fluorescence (AID 1081).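 Also: binding of the protein to compounds printed on small-molecule microarray slides.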 The note with it: small-molecule microarray binding, higher = more signal.
Test [8] is described as follows: FRG1 promoter luciferase signal modulators, primary screen, FRG1 inhibition for FSHD, cell-based, C2C12 myotubes, firefly/Renilla luciferase, luminescence (AID 1084). The conditions noted are these: higher = more signal, called active from +8 up or from −8 down.
The nature of test [9]: binders of probe aFST on microarray, primary screen, stem cell growth factor project, biochemical, small-molecule microarray, fluorescence 635/667 (AID 1086).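 Also: score merges 667 nm fluorescence with signal-to-noise of each printed compound spot.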 The note with it: higher = more signal.
Test [10] is described as follows: binders of probe aHhip on microarray, primary screen, stem cell growth factor project, biochemical, small-molecule microarray, fluorescence 635/667 (AID 1087).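 Also: score merges spot fluorescence at 667nm with spot signal to noise ratio.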 The note with it: higher = more signal.
Test [11] relates to PRMT1 (protein arginine N-methyltransferase 1). Description: PRMT1 binders on small-molecule microarrays, primary screen, biochemical, small-molecule microarray, 635 nm fluorescence (AID 1088).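 Also: binding of Prmt1 protein to compounds spotted on small-molecule microarray slides.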 The note with it: small-molecule microarray binding, higher = more signal.
Test [12] in a line: yeast growth modulation, basal conditions, primary screen, YJM789 clinical isolate, OD600, 24 h (AID 1089).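 Also: growth of clinical yeast isolate S. cerevisiae YJM 789 seeded 1000 cells per well; test concentration not given here.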 The conditions noted are these: S. cerevisiae YJM789 growth, higher = more signal, called active from +8 up or from −8 down.
Test [13] is described as follows: fission yeast growth modulation, primary screen, strain 972, OD600, 24 h, no modulator (AID 1090).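 Also: basal condition with compound alone and no growth modifier present; test concentration not given here.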 The conditions noted are these: S. pombe 972 growth, higher = more signal, called active from +8 up or from −8 down.
The nature of test [14]: S. cerevisiae growth modulation with rapamycin, primary screen, strain BY4716, OD600, 96 h (AID 1091). Also: test concentration not given here. The conditions noted are these: higher = more signal, called active from +8 up or from −8 down.
Test [15] addresses Torsin-1A-interacting protein 2 (Homo sapiens) (UniProt Q8NFQ8). As to the kind of experiment: LULL1 binders on small-molecule microarray, primary screen, cell lysate, human LULL1 lysate, 635/667 nm fluorescence (AID 1092).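 Also: probe is lysate of COS7 cells overexpressing human LULL1; score merges per-feature 667 nm fluorescence with signal-to-noise.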 The note with it: hLULL1 lysate binding, 635 nm fluorescence, higher = more signal.
Test [16] is described as follows: E. coli growth modulation, two-sided OD650, primary screen, E. coli filamentation project, strain DRC41, 24 h (AID 1093).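 Also: MC1000 strain lacking acrAB efflux and sulA so SOS filamentation is blocked; test concentration not given here.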 The conditions noted are these: OD650, 24 h, higher = more signal, called active from +8 up or from −8 down.
A short description of test [17]: small-molecule microarray binders of probe aLefty2, primary screen, biochemical, biotinylated probe, 635/667 nm fluorescence (AID 1094).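 Also: score merges spot fluorescence near 667 nm with spot signal-to-noise ratio.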 The note with it: higher = more signal.
In test [18] the test system is Noggin (protein binding on small-molecule microarray). Description: Noggin binders on small-molecule microarray, primary screen, biochemical, 635/667 nm fluorescence (AID 1095).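 Also: score merges 667 nm feature fluorescence with signal to noise over triplicate slides.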 The note with it: 635 nm fluorescence, higher = more signal.
The target in test [19] is Neurogenic locus notch homolog protein 3 (Homo sapiens) (UniProt Q9UM47). Description: NOTCH3 binders on small-molecule microarray, primary screen, biochemical, 635/667 nm fluorescence (AID 1096). The note with it: NOTCH3 binding, 635 nm fluorescence, higher = more signal.
Test [20] is described as follows: small-molecule microarray binders of probe aEGFR, primary screen, biochemical, biotinylated probe, 635/667 nm fluorescence (AID 1097).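 Also: probe is a biotinylated anti-EGFR antibody binding compounds printed on slides; score combines fluorescence near 667 nm and signal to noise of each spot.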 The note with it: higher = more signal.

Torsin-1A-interacting protein 2 (Homo sapiens), sequence (Q8NFQ8 whole entry, looked up): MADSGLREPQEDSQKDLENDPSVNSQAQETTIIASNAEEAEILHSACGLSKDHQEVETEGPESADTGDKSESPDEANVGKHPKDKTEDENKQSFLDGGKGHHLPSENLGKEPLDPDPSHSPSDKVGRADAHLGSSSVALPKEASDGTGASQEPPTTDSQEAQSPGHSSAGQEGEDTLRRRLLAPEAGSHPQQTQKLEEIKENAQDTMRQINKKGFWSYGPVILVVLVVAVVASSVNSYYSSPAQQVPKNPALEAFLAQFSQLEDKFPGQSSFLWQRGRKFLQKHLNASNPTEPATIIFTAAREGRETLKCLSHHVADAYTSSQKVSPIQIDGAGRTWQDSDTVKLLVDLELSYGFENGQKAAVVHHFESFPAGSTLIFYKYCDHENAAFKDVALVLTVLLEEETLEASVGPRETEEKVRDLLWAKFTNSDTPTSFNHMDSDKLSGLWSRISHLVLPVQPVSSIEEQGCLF

With `CCC[C@@H]1C[C@@]1(CCC)[C@@H](NC(=O)c1ccco1)c1ccc(Cl)cc1`, the composite z-score in test [1] was -0.0089; in test [2], -0.441; in test [3], -0.163; in [4], 0.0059; in test [5], -0.259; in test [6] it was -0.656. In addition, the composite z-score is -1.26 in test [7]; 0.161 in [9]; -0.313 in [10]; -1.25 in test [11]; -0.825 in test [15]; -0.149 in test [17]. Besides, the composite z-score in test [18] is -0.174; in [19], -0.625; in [20] it was -0.165. In addition, the z-score is -0.632 (inactive) in [8]; 0.349 (inactive) in [12]; -0.0896 (inactive) in test [13]; 0.194 (inactive) in test [14]; -1.1 (inactive) in test [16].

Regarding `C=CCOC(=O)[C@@H]1[C@H]2C(=O)O[C@H](c3ccccc3)[C@H](c3ccccc3)N2[C@H](c2ccc(OCCOC(=O)[C@H]3C[C@H]4C(=O)N[C@@H](Cc5ccccc5)C(=O)N4[C@H]3c3cccc(OCCO)c3)cc2)[C@@]12C(=O)Nc1ccc(I)cc12`, the composite z-score is 0.014 in [1]; 0.548 in test [2]; -0.0512 in test [3]; 0.957 in [4]; 1.09 in [5]; 0.0935 in test [6]. In addition, the composite z-score is 1.31 in test [7]; 0.56 in test [9]; -0.186 in test [10]; 1.53 in test [11]; 1.93 in test [15]; -0.193 in test [17]. Also, the composite z-score was 1.59 in [18], 1.03 in test [19] and 0.276 in [20]. Further, the z-score in test [8] was 2.41 (inactive); in [12] it was 2.59 (inactive); in [13] it was -2.26 (inactive); in [14] it was 0.874 (inactive); in test [16], -1.07 (inactive).

Take `COC(=O)[C@@]1(Cc2ccccc2)[C@H]2c3cc(C(=O)N4CCCC4)n(Cc4ccccc4)c3C[C@H]2CN1C(=O)c1ccccc1`: the composite z-score in test [1] was 0.425; in test [2], -0.463; in test [3], 0.113; in [4] it was 0.742; in [5] it was 1.69; in [6] it was 1.6. Besides, the composite z-score is 1.01 in test [7]; 1.54 in test [9]; -0.135 in test [10]; -0.089 in [11]; 3.41 in [15]; 0.432 in [17]. Moreover, the composite z-score in test [18] was 0.0362; in test [19] it was 1.05; in test [20] it was 0.416. For the same compound, the z-score was -1.15 (inactive) in [8]; -0.0324 (inactive) in test [12]; 0.58 (inactive) in test [13]; 1.55 (inactive) in [14]; -0.745 (inactive) in test [16].

For `CO[C@H]1O[C@H](CO)[C@@H](OC(=O)Nc2ccc(C(F)(F)F)cc2)[C@H](OC(=O)Nc2ccccc2)[C@H]1OC(=O)Nc1ccccc1`, the composite z-score turned out to be 0.113 in test [1]; 0.745 in test [2]; 0.233 in test [3]; 1.15 in test [4]; 1.58 in [5]; 1.72 in test [6]. For the same compound, the composite z-score in [7] was 1.3; in test [9], 1.07; in [10] it was -0.105; in test [11], 1.53; in test [15] it was 3.14; in test [17], 0.158. For the same compound, the composite z-score in [18] worked out at 0.896; in test [19], 1.04; in test [20], 0.172. Besides, the z-score was 2.74 (inactive) in test [8]; 0.719 (inactive) in [12]; -0.304 (inactive) in test [13]; 5.51 (inactive) in test [14]; -0.994 (inactive) in test [16].

For the compound `C=CCNC(=O)[C@H]1[C@@H]2C(=O)O[C@@H](c3ccccc3)[C@@H](c3ccccc3)N2[C@@H](c2ccc(O)cc2)[C@]12C(=O)N(C(=O)OCCOC)c1ccc(C#CC3(O)CCCCCC3)cc12`, the composite z-score amounted to 0.228 in [1]; 0.494 in test [2]; 0.0789 in test [3]; 0.875 in [4]; 0.793 in [5]; 1.2 in test [6]. Also, the composite z-score in test [7] is 1.27; in test [9], 0.229; in test [10] it was 0.142; in test [11], 1.55; in test [15] it was 2.45; in test [17] it was 0.0026. Also, the composite z-score in [18] worked out at 0.147; in test [19], 0.838; in test [20] it was 0.0638. Further, the z-score in test [8] was 0.168 (inactive); in [12], 0.729 (inactive); in [13] it was -0.932 (inactive); in [14], 0.943 (inactive); in [16] it was 1.87 (inactive).
